Shown is part of a subset that was picked to be rich in hits.
Pf Dd2 inh: Plasmodium falciparum Dd2 growth inhibition. P. falciparum Dd2 growth, SYBR Green, 72 h. Potency, µM (series often up to 28.9 µM), without a hit: at the highest dose activity, negative = inhibition, most hits filed as inhibitors. AID 1347417. 120,000 tested, 4.3% active; active means well fitted inhibition curve with a large enough effect;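 further: plate controls were DMSO vehicle for no effect and reference drug for full effect; nearly all actives have a fitted effect of over 65% in size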
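Readout: SYBR Green fluorescence, 485 nm excitation, 535 nm emission, after ~16 h lysis at 37C. Before that, Dd2-infected red cells (2.5% hematocrit) grew 72 h with compound, 29 uM top final concentration.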
* hit, by the source's call; i = inactive; [ ] = another dose, or the depositor's remark. Potency means the concentration at half of the fitted maximal effect.

SMILES	Pf Dd2 inh
O=C(Nc1ccc([C@@H](O)[C@H]2COCC(=O)N2CCCc2ccccc2)cc1)c1cnccn1	13µM*
CC(=O)N1CC2(CCCN(Cc3cccc(C(N)=O)c3)C2)Cc2ccccc21 (centres undefined)	-4%
Cn1cc(-c2cnc3[nH]cc(CC(=O)Nc4cccc(F)c4)c3c2)cn1	6.3µM*
O=C([C@H]1CCC[C@H](O)C1)N(CCc1ccc(Cl)cc1)Cc1cccnc1	-14%
CCOc1ccc(-c2cccc3c2CCNC3)cc1C(N)=O	-4%
Cc1cccc(C(=O)N2C[C@@H](CO)[C@H](c3nc(C4CC4)no3)C2)n1	5%
CCN(C(=O)CSc1nc(-c2ccc(C(C)C)cc2)no1)c1cccc(C)c1	0.89µM*
CC(C)CN1CCOC[C@H](Oc2ccc(C(F)(F)F)cc2)C1	i
Cc1noc(C)c1-c1cc2cc(C(C)C)oc2c(NCCN2CCOCC2)n1	10µM*
CCOc1ccc(CC(=O)N2C[C@@H](CO)[C@H](c3nc(C)no3)C2)cc1	-8%
O=[S+]1([O-])NC2(CCCN(Cc3cccc(C(F)(F)F)c3)C2)COc2ccccc21 (centres undefined)	i
C=C[C@H]1CN2CC[C@H]1C[C@@H]2CNC(=O)c1ccc2c(c1)OCO2	-4%[44.1 µM]
CCOC(=O)c1c(S(=O)(=O)N2CCCC(C(=O)N3CCN(c4cccc(C)c4C)CC3)C2)c(C)n(C)c1C (centres undefined)	1.1µM*
O=C(NCc1ccccc1)C1COC2(CCN(C(=O)c3ccco3)CC2)N1C(=O)c1ccco1 (centres undefined)	i
FC(F)(F)c1cccc2c(N3CCC4(CCCN4Cc4ncc[nH]4)CC3)ccnc12	10µM*
COC[C@@H]1CN(C(=O)c2ccc3ncccc3c2)C[C@H]1c1ccccn1	-6%
Cc1noc(C)c1CC(=O)N1[C@H]2CC[C@@H]1c1cnc(-c3ccc(F)cc3)nc1C2	-16%
CCOC(=O)N1CCC(NC(=O)c2cnn(-c3ccccc3)c2C2CCN(C(=O)OC(C)(C)C)CC2)CC1	-20%
CC(=O)NCCC(=O)N1Cc2ccccc2CC2(CCCN(CC3CCOCC3)C2)C1 (centres undefined)	2%
CCc1cn(C[C@H](NC(=O)C(C)(C)C)C(=O)O)c(=O)[nH]c1=O	-11%[44.1 µM]
COCC1CN(C2CCC2)CC12CCN(S(=O)(=O)c1cnc[nH]1)CC2 (centres undefined)	-1%
Cn1c(CN2CCCCC2)nc2cc(NC(=O)c3cccc(Br)c3)ccc21	-9%
CN1CCN(c2nc3c(c(=O)[nH]2)CCN(Cc2ccc4cc[nH]c4c2)CC3)CC1	i[5.79 µM]
CCc1nc2c(c(-c3ccc(O)cc3)n1)CCN(C(=O)c1ccc(OC)cc1)CC2	i
COc1ccc(NC(=O)c2c(OC)cc(=O)n3c2CCCC3)cc1OC	i
SMILES	Pf Dd2 inh
Cc1ccc(CSc2oc(-c3cccs3)nc2S(=O)(=O)c2ccccc2)cc1	20%
CC1(c2ccccc2)N(Cc2cccnc2)C(=O)OC12CCN(Cc1ccc3c(c1)CCO3)CC2 (centres undefined)	-24%
C=C[C@H]1CN2CC[C@H]1C[C@@H]2CNS(C)(=O)=O	-13%[44.1 µM]
COc1ccc(CN2CCN(Cc3cc4ccccc4[nH]3)CC2CCO)c(C)c1C (centres undefined)	8.9µM*
COc1cc(C(=O)Nc2ccc3nc(SCc4ccccc4)sc3c2)cc(OC)c1OC	i
O=C1CC(c2ccccc2)N(Cc2cn[nH]c2-c2cccs2)CCCCCN1 (centres undefined)	-9%
CC(C)c1nnc(C2CN(C(=O)C3(c4ccccc4)CC3)CC23CCOCC3)o1 (centres undefined)	-19%
O=C(CC1CCN(C(=O)c2ccccc2F)C1)NC1CC1 (centres undefined)	2%
CN1CC(c2ccccc2)CC2(CCN(C(=O)C3CCOCC3)CC2)C1 (centres undefined)	-9%
CS(=O)(=O)N1CC2(CCCN2Cc2cccc(C(N)=O)c2)Cc2ccccc21 (centres undefined)	14µM*
CN(C)CCNC(=O)Cn1nc(N2CCN(c3ccccc3)CC2)ccc1=O	51%
CCOc1ccc(C(=O)Nc2ccc(-n3nncc3-c3ccc(OC)cc3)cc2)cc1	92%
COc1ccccc1CNC(=O)C1CCCN(Cc2cccnc2)CCC(=O)NCC1 (centres undefined)	-11%
COc1cc(Cl)c(C)cc1NC(=O)Cn1ccn2nc(-c3ccccc3)c(CO)c2c1=O	-9%
O=C(COc1ccccc1)NCCC1CCN(C(=O)Nc2ccccc2)CC1	11µM*
CC(=O)N1CCC(Cc2ccc(C(=O)O)cc2)CC1	8%
CC(C)CS(=O)(=O)Nc1ccc([C@H]2OCC(=O)N[C@@H]2CO)cc1	6%[44.1 µM]
CCc1cnc(N)nc1N1CCC(N2CCOCC2)CC1	-16%
Cc1ccc(NS(=O)(=O)c2ccccc2)c(=O)n1CC(=O)NCc1cccc(Cl)c1	i
COc1ccc2cc(C3CN(c4ncnc(C)c4C)CCO3)ccc2c1 (centres undefined)	-9%
CCOC(=O)N1CCC(NC(=O)c2cnn(-c3ccc(C)cc3)c2C2CCN(C(=O)OC(C)(C)C)CC2)CC1	11µM*
O=C(c1ccccc1OCC1CCCN(Cc2cccnc2)C1)N1CCCCC1 (centres undefined)	-8%
Cc1nc(CN(C)C(=O)c2cc(Cn3c(C)nc4ccccc43)on2)cs1	-11%
Cc1nc2ncccn2c1C(=O)N1CCC(c2nccn2CC(N)=O)CC1	-6%
COc1ccc(CN2C[C@H]3CN(Cc4ccc([N+](=O)[O-])cc4)CCN3C2=O)cc1	20%[44.1 µM]
SMILES	Pf Dd2 inh
O=C(NCCCn1cccn1)c1c(OCC2CC2)cc(=O)n2c1CCCCC2	16%
Cc1cc(C)nc(NC(=NCCc2c[nH]c3ccc(Cl)cc23)NC(=O)c2ccccc2C)n1	-4%
COc1ccc(-c2nc(C3CC3)nc3c2CCN(Cc2ccc(NC(C)=O)cc2)CC3)cc1	8.9µM*
Cc1ncoc1C(=O)N1CCC2(CC1)CCC(O)(CN(C)C)CC2	-13%
CCOc1ccccc1N1CC(c2nc3ccccc3n2CCOc2ccc(C(C)(C)C)cc2)CC1=O (centres undefined)	-24%
CCC1(N2CCN(S(=O)(=O)c3cccc(C#N)c3)CC2)CCN(C(=O)C(C)C)C1 (centres undefined)	i
O=S(=O)(c1cccs1)N1C[C@@H](c2ccc(F)cc2)[C@@H]2[C@H]1C1CCN2CC1	5.6µM*
CC(=O)c1cccc(NC(=O)Cn2c(=O)n(-c3ccc(F)cc3)c(=O)c3c2cc(C)n3C)c1	-24%
COc1ccc(OC)c(C2NC(=O)NC(C)=C2C(=O)Nc2ccc(F)cc2)c1 (centres undefined)	-12%
COc1cccc(CN2CCCC3(CCN(C(=O)c4cccnc4)C3)C2=O)c1OC (centres undefined)	6%
COc1ccc(C(=O)NC[C@@H]2C=C(C)[C@H](CC(=O)N3CCN(C(C)=O)CC3)C[C@H]2C(C)C)cc1	-17%
CCN(CC)C(=O)[C@@H]1CCC[C@@H](NC(=O)c2cnccn2)CN(C)C(=O)C1	6%[44.1 µM]
COc1ccc(CN2CCCCCNC(=O)CC2c2ccccc2)cc1Cn1ccnc1 (centres undefined)	2µM*
CCn1ccc(C(=O)N2CCC3(CC2)NCCc2c3[nH]c3ccccc23)n1	-28%
Cc1nc(-c2ccccc2)cc([C@H]2CN3CC[C@H]2C[C@@H]3CNC(=O)C2CCC2)n1	i
